CHX counter: counter-screen hit for Shiga toxin inhibitors, cycloheximide; 300,000 tested, 12% active; max response, %; cell reporter, cycloheximide protein synthesis inhibition counterscreen; in the data active = max response mostly above about 13%, no sharp cut-off; inactive = mostly below about 14%; note: read at 38.3 µM for the half of the compounds with a filed dose
Pf growth 96h: P. falciparum growth inhibition at 96 hour, primary screen for plastid delayed-death inhibitors. P. falciparum luciferase reporter growth, 96 h. Potency, µM (highest dose often 28.7 µM), most hits filed as inhibitors. 320,000 tested, 6.9% active. AID 504834
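Parasite growth measured via integrated firefly luciferase reporter in P. falciparum. Infected erythrocytes at 2% hematocrit, 0.05% parasitemia final were treated 96 hours at 37 C under 5% CO2, and luminescence was read.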
HCV inhibitor: blocks hepatitis C virus. Huh7.5.1 HCVcc-Cre infection, luciferase reporter, 44 h. Potency, µM (doses to about 41.8 µM), actives largely listed as inhibitors. 340,000 tested, 3.4% active. AID 651820
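Infectious HCV cell culture screen: compound-treated cells (1,000/well, pre-plated 4 h) are infected with HCVcc-Cre at roughly 0.5 moi and grown 44 h. Infection is quantified by luciferase signal after 15 min substrate incubation at room temperature.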
Pf growth 48h: inhibits P. falciparum growth in the first generation, 48 h | P. falciparum luciferase growth in erythrocytes, 48 h | Potency, µM (highest dose often 28.7 µM), most hits filed as inhibitors | 310,000 tested, 5.9% active | AID 504832
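In quantitative HTS format, infected erythrocytes bearing luciferase-reporter parasites were treated for a single generation at 37 C. Luminescence after adding detection reagent served as the growth measure.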
HCMV antiviral: human cytomegalovirus inhibition | HFF cells, HCMV-luciferase reporter, 72 h; stronger effect = lower value | activity change, negative = inhibition, % at 57.5 µM | AID 1259415 | 410,000 tested, 4.5% active; in the data active = activity change below about -60%; inconclusive = no clear call, values can overlap the other calls; inactive = above about -39%
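Screen run at 2 compound doses on HFFs infected with reporter HCMV, MOI 1 PFU/cell. Luciferase activity from cell lysates at 72 h post infection gave inhibition relative to buffer-only and Salinomycin wells.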
Shiga inhibitor: inhibitors of Shiga toxin in Vero cells; Vero cells, Shiga toxin protein synthesis inhibition reporter; 290,000 tested, 9.2% active; inhibition, % at 38.7 µM; in the data active = inhibition mostly above about 28%, no sharp cut-off; inactive = mostly below about 43%
Hits are given with their value; – = inactive; ? = inconclusive; · = not tested or not shown; + = active, no number; [ ] = dose if it differs, or a comment. This is a sample that favours compounds with a hit; in the whole collection about 21% have one here. Unless noted, calls come from the whole dose curve; as a rule, active = well fitted inhibition curve with a large enough effect; inconclusive = small, poorly fitted or top-dose-only effect, or another doubt; inactive = no such curve, though single readings can be large or run the other way.

SMILES	CHX counter	Pf growth 96h	HCV inhibitor	Pf growth 48h	HCMV antiviral	Shiga inhibitor
CCOC(=O)c1cc(CC)sc1NC(=O)C1CC1	–	·	11µM	–	–	–
Cc1cccnc1NC(=O)CCCN1C(=O)c2ccccc2C1=O	–	·	–	–	–	–
COc1cc(C)c(Br)cc1S(=O)(=O)NCc1ccncc1	–	–[5.75 µM]	?	–	-76.5	–
COc1ccc(NC(=O)C2=C(C)Nc3nc(CCCO)nn3C2c2ccc(OC)c(OC)c2)cc1 (stereo not given)	–	–	–	–	–	–
COc1ccc(Nc2nc(N)nc(CN3CCc4ccccc4C3)n2)cc1	–	–	–	·	–	–
COC(=O)Cc1c(C)c2ccc3c(c2oc1=O)CN(Cc1ccccc1OC)CO3	·	·	·	·	–	·
O=C(Cc1n[nH]c(=O)c2ccccc12)OCC(=O)c1ccc(F)c(F)c1	·	–	–	–	–	·
CCC(=O)N1CCc2cc(S(=O)(=O)NC(C(=O)NCCc3ccc(OC)c(OC)c3)C(C)C)ccc21 (stereo not given)	·	·	·	·	–	·
Cc1ccccc1OCc1nc2ccccc2n1C	32	–	–	–	–	·
CCOc1ccc(NC(=O)CC2SC(N)=NC2=O)c([N+](=O)[O-])c1 (stereo not given)	–	–	–	–	–	–
CC(C)NC(=O)CSc1nc2ccccc2c(=O)n1Cc1ccc(C(=O)NC(C)C)cc1	·	·	·	·	–	·
CCN(CC)CCN1C(=O)C(=O)/C(=C(/O)c2cnn(-c3ccccc3)c2C)C1c1ccc(C)o1 (stereo not given)	47.4	·	–	–	–	87.4
Cc1ccc(-c2csc3nc(CN(C)Cc4ccccc4)[nH]c(=O)c23)cc1	–	4.1µM	–	12µM	?	–
Cc1nc(CSc2ccc(Cl)cc2)cc(N2CC(C)OC(C)C2)n1 (stereo not given)	–	–	–	?	–	–
Cc1cc(C)n(-c2ccc(C(=O)NCC(=O)Nc3cc(Cl)ccc3Cl)cc2)n1	·	·	–	·	+	·
CN(C)C(=O)CSc1nc2ccc(C(=O)c3ccccc3)cc2[nH]1	23	?	–	–	–	·
CCCN1C(=O)/C(=C/c2ccc(OCC(=O)OCC)cc2)NC1=S	–	–	–	?	–	–
CCCN(CC(=O)Nc1ccccc1C)C(=O)C1CCN(S(=O)(=O)c2ccccc2C(F)(F)F)CC1	·	?	?	9.3µM	–	·
O=C(NCc1ccccc1)c1ccc(Oc2ccc(C(=O)NCc3ccccc3)cc2)cc1	–	?	–	·	–	–
Cc1cc(Br)ccc1OCCOCCN1CCCC1	–	?	?	–	–	–
COc1cc(CNc2ccc3[nH]c(=O)[nH]c3c2)ccc1OCc1ccc(F)cc1Cl	–	–	?	–	–	31
CCn1c(=O)n(CC)c2cc(N3CCCC3)c(NC(=O)c3cccc(OC)c3)cc21	–	0.738µM	–	?	–	–
C[C@@H](NC(=O)[C@@H]1Cc2ccccc2CN1)C(=O)Nc1ccc2c(c1)OCCO2	26.6	–	–	–	–	67.5
CCOc1ccc(/C=N/NC(=S)NC2CC3C=CC2C3)cc1 (stereo not given)	–	8.28µM	?	?	?	–
O=C(c1ccco1)N1N=C(c2cccs2)CC1c1ccccc1O (stereo not given)	–	?	–	8.3µM	-68	–
SMILES	CHX counter	Pf growth 96h	HCV inhibitor	Pf growth 48h	HCMV antiviral	Shiga inhibitor
COc1ccc(CN(CCC(c2ccccc2)C2CCOC(C)(C)C2)C(C)=O)cc1 (stereo not given)	–	–	–	13.1µM	–	–
CC(OC(=O)C1CC1C)C(=O)Nc1ncc(Cl)cc1Cl (stereo not given)	·	–	–[8.37 µM]	–	–	·
CO/N=C(\N)c1nonc1N	–	–	?	–	–	–
Cc1ccc(S(=O)(=O)c2nnn3c2nc(NCc2ccc4c(c2)OCO4)c2sccc23)cc1C	·	·	·	·	–	·
CC(=O)c1ccc(C(=O)NC2CCCN(Cc3ccccc3F)C2)cc1 (stereo not given)	–	5.9µM	–	–	–	·
C/C(=C\C(=O)OCCCCCCCCC(=O)O)C[C@@H]1OC[C@H](C[C@@H]2O[C@H]2[C@@H](C)[C@H](C)O)[C@@H](O)[C@H]1O	·	0.03µM	–	0.19µM	–	·
Cc1ccc(NC(=O)N2CCN(C(=O)c3ccco3)CC2)cc1Cl	–	–	–	?	–	–
Cc1nn2c(COc3ccc(NC(=O)c4ccccc4Cl)cc3)nnc2c2ccccc12	–	4.15µM	?	11.7µM	–	–
O=C(Nc1ccc2ccccc2c1)c1onc2c1CCCC2	28.3	–	?	–	–	63.7
Cc1ccc(-c2nn3c(C)nnc3c3ccccc23)cc1S(=O)(=O)N1CCN(CCO)CC1	–	?	–	?	–	–
O=C1CC2(CCN(C(=O)C3CC(=O)N(c4ccccc4)C3)CC2)Oc2ccccc21 (stereo not given)	·	9.28µM	–	?	–	·
CC1N=C2c3ccccc3N=C(SCC(=O)NCCc3ccccc3)N2C1=O (stereo not given)	·	·	·	·	–	·
CCOc1ccc(S(=O)(=O)N2CCOCC2)cc1NC(=O)c1ccc(N2CCCC2=O)cc1	·	?	–	?	–	·
C=CCSc1nc(-c2ccc(OC)cc2)c(C#N)c(=O)n1CC=C	–	–	?	?	?	–
O=C1ON=C(c2ccccc2)/C1=C/c1ccco1	–	?	–	–	–	–
Cc1ccc(C(=O)N(Cc2ccc(N(C)C)cc2)CC2CCCO2)cc1 (stereo not given)	·	·	·	·	–	·
CCOC(=O)Cc1csc(NC(=O)CSc2ncnc3c2cnn3-c2ccccc2Cl)n1	–	·	?	7.4µM	–	–
c1ccc(CNc2c(C3CCNCC3)nc3scc(-c4ccccc4)n23)cc1	·	·	·	·	–	·
O=Cc1ccc(C(=O)OCC(=O)NCCC2=CCCCC2)cc1	·	–	–	?	–	·
CC1Oc2ccccc2N(CC(=O)N2CCCc3ccccc32)C1=O (stereo not given)	–	9.3µM	–	–	–	–
Cc1ccccc1Cn1c2ccccc2c2cn[nH]c(=O)c21	–	10.4µM	?	?	–	–
CCc1ccccc1NC(=O)CN1CCN(CC(=O)Nc2cc(C)ccc2OC)CC1	–	–	–	?	–	–
Cn1c(=O)c2c(ncn2CC(=O)N2CCN(S(=O)(=O)c3ccccc3)CC2)n(C)c1=O	–	–	·	–	–	–
N#Cc1cccc(NC(=O)c2cc(C3CCCCN3C(=O)C3CC3)on2)c1 (stereo not given)	·	·	·	·	-63	·
CCOC(=O)C(=Cc1ccc(Br)cc1)C(=O)OCC	–	?	?	?	-100	–
SMILES	CHX counter	Pf growth 96h	HCV inhibitor	Pf growth 48h	HCMV antiviral	Shiga inhibitor
COc1ccc(/C=C2\SC(=O)N(CCCC(=O)Nc3ccc(C(=O)O)cc3)C2=O)cc1	·	·	·	·	-100.8	·
CCC(C)NS(=O)(=O)c1ccc(S(=O)(=O)N2CC=C(c3ccc(F)cc3)CC2)cc1 (stereo not given)	–	–	?	–	-72.8	–
COc1ccccc1OC(=O)c1ccc(SC)cc1OC	13.9	·	?	–	–	–
CCCCn1c(-c2nonc2NC(=O)c2ccccc2Cl)nc2ccccc21	·	·	–	·	-76.9	·
CCOC(=O)CNC(=O)CNC(=O)c1nn(-c2ccc(OC)c(Cl)c2)c(=O)c2ccccc12	–	–	–	–	–	–
O=S1(=O)N[C@@H](Cc2ccccc2)COc2cc(NCCCN3CCOCC3)ccc21	·	·	·	·	–	·
C[C@H](NC(=O)[C@@H]1Cc2ccccc2CN1)C(=O)Nc1ccc2c(c1)OCO2	29.8	–	–	–	–	–
Cc1ccc(N2C(=O)[C@@H]3[C@H](C2=O)C2CCCN2[C@@H]3C(=O)c2ccccc2)cc1 (stereo not given in full)	–	?	?	12µM	?	–
Cc1ccc(S(=O)(=O)N2CCOCC2)cc1C(=O)N1CCN(c2ncccn2)CC1	·	–	–	–	–	·

Screens from PubChem.
